In PubChem BioAssay (NCATS):
Records with an inconclusive call do not appear. Active and inactive are the calls of the source. Unless noted, the call rests on the fitted dose curve; in most records, active means well fitted curve in the direction sought with a large enough effect; inconclusive means small, poorly fitted or top-dose-only effect, or another doubt; inactive means no such curve, though single readings can be large; an effect the other way counts as inactive or inconclusive.

How the values were obtained:
[1] = Cytometric Cell-Based qHTS for Inhibitors of the mTORC1 Signaling Pathway in MEF (Tsc2-/-, p53-/-) Cells (AID 2660);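 further: percent of cells above a phospho-rpS6 to PI ratio cutoff in each well; series mostly up to about 38 µM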
How it was run: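 Readout: Alexa-488 phospho-rpS6 (Ser235/236) intensity divided by PI intensity, thresholded against 7.5 nM rapamycin wells and reported as % positive cells. PI cell count served as the viability measure. Compound exposure was 24 hrs at 37 degree Celsius.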

[2] = High Content Imaging Cell-Based qHTS for Inhibitors of the mTORC1 Signaling Pathway in MEF (Tsc2-/-, p53-/-) Cells (AID 2666);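 further: percent of cells scored positive for phospho-rpS6 Ser235/236 immunostaining by imaging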
How it was run: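 Read-out: % positive cells per well, with thresholds from highest- and lowest-signal wells, based on phospho-rpS6 (Ser235/236) intensity normalized to Hoechst nuclear stain. Cells: Tsc2-/-, p53-/- MEFs carrying empty vector; compound 24 hrs, 37 degree Celsius.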

[3] = High Content Imaging Cell-Based qHTS for Inhibitors of the mTORC1 Signaling Pathway in MEF Cells (AID 2667);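 further: Tsc2-/- p53-/- MEFs stably re-expressing wild-type Tsc2 exposed 24 h; series mostly up to about 38 µM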
How it was run: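 MEF (Tsc2-/-, p53-/-, WT Tsc2 re-expressed); cpd 24 h, 37 °C; PFA fix; Alexa-488 anti-p-rpS6 Ser235/236, PI, Hoechst; IN Cell imaging; Hoechst/Alexa-488 intensity ratio; % active cells, thresholds set from rapamycin and DMSO wells.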

[4] = Cytometry Cell-Based qHTS for Inhibitors of the mTORC1 Signaling Pathway in MEF cells (AID 2668);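 further: Tsc2-/- p53-/- mouse embryonic fibroblasts stably re-expressing wild-type Tsc2; percent cells positive for phospho-rpS6 Ser235/236 relative to propidium iodide stain; series mostly up to about 38 µM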
How it was run: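 Pathway inhibition in WT Tsc2-rescued Tsc2-/-, p53-/- MEFs is measured as the Alexa-488 phospho-rpS6 to propidium iodide intensity ratio after 24 hrs of compound at 37 degree Celsius. PI-stained cell number gives viability.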

[5] = Validation screen for small molecules that induce DNA re-replication in MCF 10A normal breast cells (AID 463097); further: nearly all actives have a fitted effect of over 60% in size
How it was run: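 DNA re-replication was detected as a rise in nuclei with elevated Hoechst fluorescence after a 48 hr compound exposure of MCF 10A cells at 37 C.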

[6] = molecular target: Ubiquitin carboxyl-terminal hydrolase 2 (Homo sapiens) (UniProt O75604); test: qHTS Validation Assay for Inhibitors of Ubiquitin-specific Protease USP2a Using CHOP2 as the Reporter (AID 463106)
How it was run: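 USP2 core (10nM final) was preincubated with compound for 30min at RT in 20mM Tris-HCl pH 8.0, 2mM CaCl2, 2mM beta-mercaptoethanol, 0.05% CHAPS. Ub-CHOP2 and reporter substrate (25nM each) were added, and fluorescence (Ex 485/Em 531nm) was read after 60min.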

[7] = molecular target: DNA polymerase III PolC-type (Bacillus subtilis (strain 168)) (UniProt P13267); test: qHTS Validation Assay for the Inhibitors of DNA Replication in Gram-Positive Bacteria (AID 485295);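 further: reconstituted holoenzyme with PolC plus beta clamp SSB and primase; PicoGreen fluorescence of double-stranded DNA made on primed circular M13 template; series mostly up to about 57 µM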
How it was run: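 Primed replication of single-stranded M13Gori by a four-protein B. subtilis holoenzyme is measured at room temperature. Double-stranded product is quantified by PicoGreen fluorescence after an EDTA stop; inhibition is scaled between DMSO and EDTA controls.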

[8] = molecular target: Tumor susceptibility gene 101 protein (Homo sapiens) (UniProt Q99816); test: qHTS Validation Assay for Iinhibitors of HIV-1 Budding by Blocking the Interaction of PTAP/TSG101 (AID 485342; calls by dose curve)
How it was run: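 Fluorescence anisotropy measured PTAP-Tsg101 interaction. Final concentrations were 10 uM protein domain and 50 nM labeled peptide, equilibrated 20 min at room temperature.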

[9] = qHTS Validation Assay to Find Inhibitors of Chronic Active B-Cell Receptor Signaling (AID 485345; active means well fitted curve in the direction sought with a large enough effect in the main read-out, with a control signal flat, not every such curve was filed as active)
How it was run: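 TMD8 ABC-DLBCL cells with dox-inducible green luciferase–IκBα fusion and red native luciferase; compounds 46 uM–3 nM, 4 h at 37C with doxycycline in 0.5% FBS IMDM. Green/red ratio normalized to basal and 10 uM MG-132.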

Measured: Potency

Chain of Tumor susceptibility gene 101 protein (Homo sapiens) (Q99816 whole entry, looked up, the tested form may be a part): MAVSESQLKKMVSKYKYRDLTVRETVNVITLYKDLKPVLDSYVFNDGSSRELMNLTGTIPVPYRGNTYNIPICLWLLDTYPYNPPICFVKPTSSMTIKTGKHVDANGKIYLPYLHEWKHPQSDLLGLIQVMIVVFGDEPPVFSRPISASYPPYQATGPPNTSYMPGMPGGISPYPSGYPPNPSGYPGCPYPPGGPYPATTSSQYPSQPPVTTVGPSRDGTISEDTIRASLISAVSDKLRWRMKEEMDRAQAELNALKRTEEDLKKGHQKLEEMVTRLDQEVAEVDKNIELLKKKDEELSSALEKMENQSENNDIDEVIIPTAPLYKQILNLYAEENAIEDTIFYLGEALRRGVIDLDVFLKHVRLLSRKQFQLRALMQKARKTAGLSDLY
Chain of DNA polymerase III PolC-type (Bacillus subtilis (strain 168)) (P13267 whole entry, looked up): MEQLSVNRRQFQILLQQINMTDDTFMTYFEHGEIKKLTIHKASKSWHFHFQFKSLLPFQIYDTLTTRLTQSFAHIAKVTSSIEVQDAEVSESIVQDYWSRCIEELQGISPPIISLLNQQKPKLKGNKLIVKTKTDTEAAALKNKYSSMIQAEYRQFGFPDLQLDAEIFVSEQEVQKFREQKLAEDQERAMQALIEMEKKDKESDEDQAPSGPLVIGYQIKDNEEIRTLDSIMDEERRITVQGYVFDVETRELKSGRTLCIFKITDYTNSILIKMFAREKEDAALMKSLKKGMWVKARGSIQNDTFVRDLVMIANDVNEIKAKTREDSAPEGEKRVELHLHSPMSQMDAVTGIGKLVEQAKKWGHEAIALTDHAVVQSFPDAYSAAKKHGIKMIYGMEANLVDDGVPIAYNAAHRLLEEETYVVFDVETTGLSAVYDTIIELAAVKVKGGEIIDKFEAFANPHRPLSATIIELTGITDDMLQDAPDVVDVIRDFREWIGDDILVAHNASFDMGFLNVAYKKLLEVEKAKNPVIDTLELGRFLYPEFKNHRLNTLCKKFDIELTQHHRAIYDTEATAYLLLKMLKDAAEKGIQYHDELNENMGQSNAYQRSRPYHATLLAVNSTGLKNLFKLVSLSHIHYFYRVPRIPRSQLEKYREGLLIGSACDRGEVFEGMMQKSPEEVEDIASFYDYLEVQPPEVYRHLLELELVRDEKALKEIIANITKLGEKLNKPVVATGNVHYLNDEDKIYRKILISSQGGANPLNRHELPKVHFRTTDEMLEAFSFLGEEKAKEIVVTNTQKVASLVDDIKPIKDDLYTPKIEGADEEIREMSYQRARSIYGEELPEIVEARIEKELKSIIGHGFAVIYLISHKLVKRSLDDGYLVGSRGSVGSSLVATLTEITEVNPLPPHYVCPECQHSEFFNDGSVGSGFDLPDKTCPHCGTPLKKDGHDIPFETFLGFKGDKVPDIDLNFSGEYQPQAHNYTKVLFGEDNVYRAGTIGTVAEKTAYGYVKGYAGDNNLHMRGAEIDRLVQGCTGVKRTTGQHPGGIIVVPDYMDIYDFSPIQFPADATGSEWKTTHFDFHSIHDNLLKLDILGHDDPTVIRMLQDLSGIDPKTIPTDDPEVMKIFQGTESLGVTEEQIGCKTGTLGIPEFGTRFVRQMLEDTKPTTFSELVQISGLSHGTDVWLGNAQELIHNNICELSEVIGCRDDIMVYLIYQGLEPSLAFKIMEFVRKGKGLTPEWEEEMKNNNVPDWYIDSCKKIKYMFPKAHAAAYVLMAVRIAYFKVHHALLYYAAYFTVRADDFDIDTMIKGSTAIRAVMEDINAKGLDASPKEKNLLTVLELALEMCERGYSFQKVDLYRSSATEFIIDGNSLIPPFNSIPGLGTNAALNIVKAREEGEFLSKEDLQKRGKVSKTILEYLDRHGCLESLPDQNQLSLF
Chain of Ubiquitin carboxyl-terminal hydrolase 2 (Homo sapiens) (O75604 whole entry, looked up): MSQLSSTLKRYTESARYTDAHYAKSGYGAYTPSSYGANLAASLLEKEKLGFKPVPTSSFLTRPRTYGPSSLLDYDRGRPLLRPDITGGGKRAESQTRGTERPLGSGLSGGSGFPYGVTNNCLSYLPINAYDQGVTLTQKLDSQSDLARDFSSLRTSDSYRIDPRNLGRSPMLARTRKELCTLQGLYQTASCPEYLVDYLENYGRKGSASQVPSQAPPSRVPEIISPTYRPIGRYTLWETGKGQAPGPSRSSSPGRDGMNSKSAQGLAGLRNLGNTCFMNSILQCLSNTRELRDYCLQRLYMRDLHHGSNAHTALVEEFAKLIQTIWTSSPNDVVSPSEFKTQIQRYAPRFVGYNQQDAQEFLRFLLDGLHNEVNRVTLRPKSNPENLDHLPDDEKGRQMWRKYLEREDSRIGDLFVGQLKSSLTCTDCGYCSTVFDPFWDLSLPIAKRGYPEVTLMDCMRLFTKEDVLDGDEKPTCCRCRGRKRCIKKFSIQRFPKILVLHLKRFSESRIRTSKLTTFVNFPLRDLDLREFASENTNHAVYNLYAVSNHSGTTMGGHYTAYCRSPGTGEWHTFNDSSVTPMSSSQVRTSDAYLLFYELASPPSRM

CC(N)(Cc1ccc(O)cc1)C(=O)O (stereo not drawn)
inactive: all assays above

O=C(O)c1ccccc1Nc1ccccc1
inactive: all assays above

COc1ccccc1N1CCN(CCCNc2c(C)c(=O)n(C)c(=O)n2C)CC1
inactive: all assays above

CCCN(CCc1ccccc1)C1CCc2c(O)cccc2C1 (stereo not drawn)
inactive: all assays above

NC(N)=N[C@@H](CCC(=O)O)C(=O)O
inactive: all assays above

COc1ccc2c(c1)CCC1C2CC[C@@]2(C)C1CC[C@@H]2NCCCCCCN1C(=O)C=CC1=O (stereo partly drawn)
inactive: all assays above

CCOC(=O)C12CC1/C(=N/O)c1ccccc1O2 (stereo not drawn)
inactive: all assays above

N=C(N)SCCc1cnc[nH]1
inactive: all assays above

COc1cc(C(O)C(=O)O)ccc1O (stereo not drawn)
inactive: all assays above

CC(N)(C(=O)O)c1ccc(C(=O)O)cc1 (stereo not drawn)
inactive: all assays above

CC(/C=C/c1cccc(Oc2ccc(F)cc2)c1)N(O)C(N)=O (stereo not drawn)
inactive: all assays above

NCCCCN=C(N)N
inactive: all assays above
